# Screening data deposited in PubChem BioAssay by University of Kansas High Throughput Screening Laboratory.
# Shown are actives, neighbours in structure and some others; about 3.6% of the full set was active somewhere.
# Pf apPOL block: Pf-apPOL inhibitors, biochemical, fluorescence; Recombinant Pf-apPOL, molecular beacon fluorescence, 1.5 h; inhibition, % at 10 µM; 210,000 compounds, 0.25% hits; AID 1794808, 2022
# mHTT CaM bind: mutant huntingtin-calmodulin interaction inhibitors – biochemical, AlphaScreen, primary screen | AID 1671202, 2021 | 190,000 compounds, 3.6% hits | AlphaScreen His-mHTT/GST-CaM binding, luminescence | inhibition, % at 15 µM | P42858;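 note: 0% = both proteins with DMSO and 100% = one protein alone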
# Numbers without * were called inactive; · = no result given. Cut-off read from the data, not from the text of the source: active = inhibition above about 50%; inactive = the rest.
SMILES,Pf apPOL block,mHTT CaM bind
COc1ccc(-c2nnc(N3CCC(C(=O)NCc4ccccn4)CC3)o2)cc1,-6.8,2.5
O=C(NCCCN1CCCC1)c1ccc2c(c1)NC(=O)C1CCCCN21 (stereo not drawn),4.6,5.4
O=C1C(=O)N(Cc2ccc(F)cc2)c2ccc([N+](=O)[O-])cc21,-2.1,11.0
NNc1ncnc2sc3c(c12)CCN(Cc1ccccc1)C3,0.0,90.4*
COc1cc(CN2CCc3nc(Nc4ccc(F)cc4)ncc3C2)ccc1OC(C)C,-4.7,95.5*
COc1ccc(Cl)cc1N(CC(=O)N(Cc1ccccc1)Cc1ccccc1)S(C)(=O)=O,-5.8,64.9*
COc1ccc(C=C2Oc3c(cc(CN(C)C)c(O)c3C)C2=O)cc1OC,-10.8,9.5
CC1=C(C(=O)Nc2cccc(C(F)(F)F)c2)C(c2ccccc2)C2=C(CC(C)(C)CC2=O)N1 (stereo not drawn),0.8,92.0*
COc1cc(C)c(-c2n[nH]c(C)c2Oc2ccccc2)c(O)c1,3.5,7.0
COc1ccc(Br)cc1C1C(C(=O)Nc2ccc(Cl)cc2)=C(C)Nc2ncnn21 (stereo not drawn),-3.3,60.0*
O=C(c1ccc(OCC2CCCN2C(=O)c2c(F)cccc2F)cc1)N1CCCC1 (stereo not drawn),2.9,12.8
CN(C)c1ccc(C(CNC(=O)c2cccc([N+](=O)[O-])c2)N2CCOCC2)cc1 (stereo not drawn),-5.2,-7.4
N#Cc1cc(Cc2ccc(N)c(C#N)c2)ccc1N,-38.5,2.4
CCOC(=O)C1=C(C)NC(=O)NC1c1cc(Br)c(Br)o1 (stereo not drawn),·,-4.5
COc1ccc(S(=O)(=O)N2CCC3(C2)C(=O)N(C)c2ccccc23)cc1 (stereo not drawn),2.2,18.8
CCOc1ccccc1NS(=O)(=O)c1ccc(SC)cc1,-2.3,-4.5
O=C1C(=Cc2cc3cc(Br)ccc3o2)Oc2c1ccc(O)c2CN1CCN(CCO)CC1,1.1,60.2*
COc1cc(/C=C2\C(=O)ON=C2C)cc(Br)c1OCc1ccccc1F,-4.5,64.0*
COc1cc(OC)c(C=Nc2ccc(O)cc2)cc1Br,2.9,64.0*
O=C(COc1ccc2c(c1)C(=O)CC2)Nc1nc2ccccc2[nH]1,-6.4,-14.3
O=C(Nc1nc2c(s1)CN(S(=O)(=O)C=Cc1ccccc1)CC2)c1cnccn1,24.4,71.0*
COc1ccccc1C1(C(=O)NCC2(O)CCc3ccccc3C2)CCOCC1 (stereo not drawn),2.3,4.6
CCN1CCn2cc(C(=O)N3CCN(c4cc(C)ccc4C)CC3)nc2C1,-1.7,15.8
O=C1OC(c2ccc(Br)cc2)=N/C1=C\c1c(F)cccc1Cl,-2.5,-5.0
Cc1ccc(C(=O)N2CCCC(c3ccnc(Nc4ccc(F)cc4)n3)C2)s1 (stereo not drawn),0.5,82.3*
SMILES,Pf apPOL block,mHTT CaM bind
Cc1ccc(C(O)C#CC23CC4CC(CC(C4)C2)C3)o1 (stereo not drawn),3.3,87.0*
CC(=O)NC1=NN(C(C)=O)C2(S1)C(=O)N(C(C)=O)c1ccc(Br)cc12 (stereo not drawn),1.8,52.0*
Cc1ccccc1C(=O)NCc1nn(C)c2ccccc12,-1.1,-2.8
Cc1nc(Nc2ccc(F)cn2)sc1C(=O)N1CCN(c2ccccc2)CC1,-9.8,67.5*
O=C(c1ccc(F)cc1)N1CCCN(CC2CN(C(=O)C3CC3)CCO2)CC1 (stereo not drawn),-5.8,11.5
CC1CCCCC1N1C(=O)c2ccccc2C1C(=O)NC1CCCCC1 (stereo not drawn),-3.4,52.0*
Cc1cccc(N2CCN(C(=O)c3cn4c(n3)COCC4)CC2)c1C,-0.4,5.3
COc1ccc(NC(=O)c2cnn(-c3ccccc3)c2NC(=O)c2ccccc2)cc1,1.7,19.9
Cc1ccc(F)cc1S(=O)(=O)N1CCC2(C1)NCc1ccccc1NC2=NC(C)(C)C (stereo not drawn),-1.7,69.6*
CN(C)c1ccc(NC(=O)c2cccc(I)c2)cc1,-3.1,79.5*
CCOC(=O)COc1ccc2c(c1)OC(=Cc1ccc(C)cc1)C2=O,-8.6,-1.1
Cc1cc(C2CCCN2Cc2cc(Br)ccc2O)no1 (stereo not drawn),-5.8,62.3*
CCC(C(=O)N1CCCCC1CC)c1ccccc1 (stereo not drawn),-2.1,-7.2
COc1cc(SC)ccc1C(=O)Nc1nc2ccc(S(C)(=O)=O)cc2s1,-0.4,63.0*
Cc1ccc(C)c(NC(=O)CS(=O)(=O)c2cn(Cc3ccc(F)cc3)c3ccccc23)c1,-2.9,7.0
Cc1ccc(-c2cc(C(=O)N3CCN(c4ccc(F)cc4)CC3)ccn2)s1,32.9,74.1*
O=S(=O)(NCC1(O)CCCC1)C1CCCCC1,-1.9,-5.6
CC(=O)N(C1=C(N2CCOCC2)C(=O)c2ccccc2C1=O)c1ccc(C(=O)O)cc1,-12.0,18.2
C=CCc1ccccc1OCC(O)CN1CCN(C)CC1 (stereo not drawn),-1.1,-4.3
CCCS(=O)(=O)N1CCC(n2c(C)nc3cccnc32)C1 (stereo not drawn),-3.9,-9.8
Cc1ccc(NC(=O)c2ccc([N+](=O)[O-])c(C)c2)cc1Cl,-5.7,-1.5
COc1cccc(C2=NOC(C(=O)N3CCN(c4ccccc4OC)CC3)C2)c1 (stereo not drawn),-3.9,2.1
